Source: ChEMBL document CHEMBL3988442, “University of Dundee, Small-Polar-MMV Screening Library” (2021)
Among all 48,000 compounds or so, about 13,000 (27%) showed an effect of 50% or more. Some of the results follow.

test system: Wolbachia pipientis; test: Anti-Wolbachia Cell-Based Screen; type: functional; set-up: scale not given: in the data most compounds retested in dose-response had high values; conditions: 5 µM

Structure (SMILES)	Percent Effect
COc1ccc(OC)c(Sc2ncccc2C(=O)NCCSC)c1	104.4%
CC(C)(C)C(=O)NCC(=O)NC1CC(c2cccc(Cl)c2)C1 (stereo not given)	-7.236%
Cc1nc(C)n(CC2CCCN(CCC(=O)NC3CCCCC3)C2)n1 (stereo not given)	153.2%
CN(C)CCn1c(=O)oc2ccc(NC(=O)CC(C)(C)C)cc21	14.89%
Cc1cc(=O)n(CC(=O)NC2CCCCC2)c2ccccc12	-8.945%
CCOC(C)C(=O)NCc1cccc(CN2CCCCCC2)c1 (stereo not given)	0.5451%
Cc1noc(C)c1CN1C[C@@H](NS(=O)(=O)N(C)C)[C@H](C(C)C)C1	-5.186%
CN(CC(=O)NCCC#N)C(c1ccccc1)c1ccccc1	-3.756%
Cc1ccc(C(=O)N2Cc3c(CN4CCCCC4)nn(C)c3C2)cc1C.O=C(O)C(F)(F)F	-1.924%
CO[C@H]1COCCN(C(=O)c2ccc(C(F)(F)F)cc2)C1	-0.5949%
Cc1nc(C2CCCN2CC(=O)N2CCCc3ccccc32)no1 (stereo not given)	-7.265%
CSc1ccc(CN2CCCC3(CNC(=O)c4ccccc4O3)C2)cc1 (stereo not given)	103.9%
CC(C)S(=O)(=O)NCc1cccnc1Oc1ccc(F)cc1F	-8.317%
CCC(C)(C)NC(=O)Cn1nc(C)nc1-c1cccc(C)c1	-9.782%
Oc1nnc(-c2ccccc2)c2sc(N3CCCCC3)nc12	-2.363%
Cc1nsc(N2CCN(CC(=O)NCc3ccc(F)cc3)CC2)n1	-5.243%
CCN(CC)C(=O)c1cccc(Cn2nc(C)cc2C)c1	-2.548%
O=C1CCCc2cc(S(=O)(=O)NCc3ccccn3)ccc2N1	-1.258%
N#Cc1ccc(NCCCOCC2CCOC2)c(F)c1 (stereo not given)	-19.41%
CC(C)SCc1cccc(NC(=O)NCCc2nnc[nH]2)c1	5.819%
Cc1nn(C)c2nc(N3CCC(C(O)c4nccn4C)CC3)sc12 (stereo not given)	-3.971%
Cc1cc(C(C)NC(=O)CCn2nnc3ccccc3c2=O)c(C)o1 (stereo not given)	5.131%
CCS(=O)(=O)CC(=O)NC(C)c1ccc(F)cc1F (stereo not given)	5.956%

Structure (SMILES)	Percent Effect
CCOCCCn1c(NC(=O)c2cnn(C)c2)nc2ccccc21	-0.9199%
Cc1noc(C)c1CN(C)CC1CC(C2CCCCC2)=NO1 (stereo not given)	7.193%
CO[C@H]1CCN(S(=O)(=O)c2cn(C)cn2)[C@H]1Cc1ccccc1.O=C(O)C(F)(F)F	1.513%
COCCn1cc(NC(=O)C(C)CCc2ccccc2F)ccc1=O (stereo not given)	-6.604%
Cn1cnc(S(=O)(=O)NCC(C)(O)c2ccc3c(c2)OCO3)c1 (stereo not given)	-0.9964%
Cc1c(C2CCCN(C(=O)c3ccn(C)n3)C2)n2c(nc1=O)CCC2 (stereo not given)	88.69%
CCOCCn1c(=O)[nH]c2cc(C(=O)N(C)Cc3cc(C)[nH]n3)ccc21	4.063%
CN(C)CC(=O)N1Cc2nnn(C)c2C(COCC2CC2)C1 (stereo not given)	-6.376%
Cc1ccc(CCC(=O)N2CCC(Nc3cccnn3)CC2)cc1	118.9%
OC1(CNc2ccc(-c3nc(C4CC4)no3)cn2)CCCCC1	10.35%
CCS(=O)(=O)c1ccc2oc([C@H]3CCN(Cc4cccnc4)C3)nc2c1	-5.049%
CCc1csc(C2CCCN(C(=O)c3cc(C4CC4)[nH]n3)C2)n1 (stereo not given)	98.97%
COc1ccc(CNC2CCCN(Cc3noc(C)n3)C2)cc1F (stereo not given)	-5.655%
Cn1ccnc1COc1ccc(NC(=O)CCC2CCCO2)cc1 (stereo not given)	7.737%
N#Cc1ccccc1CN1C[C@@H]2CC[C@H](C1)N(CC1CC1)C2=O	-10.09%
Cc1c[nH]c(C2CCCN(Cc3ccccc3C(=O)O)C2)n1.O=CO (stereo not given)	102.4%
Cc1noc([C@@H]2C[C@H](NC(=O)Nc3cccc(F)c3)CN2C)n1	-4.092%
Cc1ccc(Br)c(S(=O)(=O)NCc2cnn(C)c2)c1	-6.157%
Cc1cnn(CC2CCCN2Cc2nccn2CC(F)(F)F)c1 (stereo not given)	129.3%
COCC(=O)N(C)Cc1ccc(F)c(F)c1	111.3%
CCC(Cn1ccnc1)n1cnc2c(C)csc2c1=O (stereo not given)	163.7%
Cc1cc(S(=O)(=O)NCC2CNCCOC2)c(C)cc1Cl (stereo not given)	-6.904%
Cc1cccc(C(C(=O)NC(C)(C)CN2CCCC2)N(C)C)c1 (stereo not given)	106.7%

Structure (SMILES)	Percent Effect
Cc1nc(CN2CCCN(C(=O)c3cccn3C)CC2)cs1	-4.038%
CC(=O)N1CCC2(CC1)CN(C(C)=O)CC21CCNC1=O (stereo not given)	-37.65%
Cc1csc(CNc2cnn(CC(C)C)c2)n1	-6.579%
CCOCC(=O)N1CCC2(CC1)COCCN2CCN(C)C.O=C(O)C(F)(F)F.O=C(O)C(F)(F)F	122.8%
CC1c2ncc(COc3cccnc3)n2CCN1C(=O)Cc1ccco1.O=C(O)C(F)(F)F (stereo not given)	6.97%
CC(C)c1nc2c(n1C)CCN(CC(=O)Nc1ccc(Cl)cn1)C2	6.553%
COc1ccc(OCc2nccc(-c3cc(C(=O)O)ccn3)n2)cc1	-32.77%
O=C(C1CCCC1)N1C[C@@H]2CCN(c3cccnc3)C[C@@H]2C1.O=C(O)C(F)(F)F	-15.19%
Cc1cc(C)n(CC2CCCN2CCS(=O)(=O)c2ccccc2)n1 (stereo not given)	-8.876%
O=C(C1CCC1)N1CCO[C@H]2[C@H](OCCCn3cccn3)CC[C@@H]21.O=C(O)C(F)(F)F	102.2%
COc1cccc(OCC(=O)N2CCC3(CC2)[C@H](O)C[C@@H]3OC)c1	6.956%
O=c1n(CC2CCCCO2)nc(CC2CCNCC2)n1-c1ccccc1 (stereo not given)	26.34%
CC(C)C(NC(=O)NCc1cccnc1N(C)C)c1cccs1 (stereo not given)	97.46%
Cc1nc2cc(O)nn2c(C)c1CCC(=O)NCCc1ccccc1	85.91%
CCc1cnc2c(c1NCc1ccc(OC)cc1)c(=O)n(C)c(=O)n2C	121.6%
CCCN1CCCn2nc(CNC(=O)CCc3scnc3C)cc2C1	1.883%
CN(C)CC1CSCCCN1C(=O)c1ccc(-n2cccc2)cc1 (stereo not given)	106.7%
Cc1ccc2nc(CN(Cc3ccc(C)o3)C(C)C)cc(=O)n2c1	-6.244%
COc1ccc(F)cc1Cn1nc(C(N)=O)ccc1=O	1.725%
CN(C)CCOCc1nnc2n1CCN(Cc1ccco1)C2.O=C(O)C(F)(F)F.O=C(O)C(F)(F)F	-14.14%
COc1ccc(C[C@H]2CN(c3nnc(C)s3)CC[C@@H]2OC)cc1.O=C(O)C(F)(F)F	83.05%
Cc1ccc2cccc(C(=O)N3CCN(c4cccnn4)CC3)c2n1	-2.333%
NC(=O)CN1CCCN(C(=O)c2ccc(SC(F)F)cc2)CC1	104.9%

Structure (SMILES)	Percent Effect
CC(=O)N(C/C=C/c1ccccc1)CCO	-9.29%
Cc1cccc(C(=O)N2C[C@@H]3COC[C@@H](CC(=O)N4CCCC4)[C@@H]3C2)n1.O=C(O)C(F)(F)F	117.6%
CCn1cnnc1CNC(=O)N1CCN(c2cccs2)CC1	0.168%
CN(Cc1cccc(CCN)c1)Cc1cccc2ncccc12	97.29%
Cc1ccc(SCCN(C)C(=O)c2cn(CCN)nn2)cc1	1.127%
O=C(O)C(F)(F)F.O=C(c1cnccn1)N1C[C@@H]2CCN(c3cccnc3)C[C@@H]2C1	-9.697%
CCC(Nc1nc(C)nc2c1cnn2C)c1ncnn1CC (stereo not given)	13.02%
Cc1ccc(OCC(=O)NCC(C)C)nc1	0.1298%
Oc1cc(-c2nccs2)nc(C2CCN(Cc3cccs3)CC2)n1	87.73%
Cl.O=C(c1ccccc1F)N1CC2(CCNCC2)c2cc(Cl)ccc21	106.3%
COC(=O)[C@@H]1Cc2ncn(C(C)C)c2CN1S(=O)(=O)Cc1ccccc1	1.678%
Cc1nn(C)c(C)c1CCC(=O)Nc1cn(C)c(=O)n(C)c1=O	-11.84%
CC1=N[C@@]2(CC[C@@H]3CN(CC(C)C)C[C@@H]32)C(=O)N1CC(C)C.O=C(O)C(F)(F)F	10.27%
Cc1nc(CN2CCCC2Cn2ccnc2C(C)C)nc2ccccc12 (stereo not given)	0.1374%
COCCN1C[C@H]2CC[C@@]3(N=C(C)N(CC4CC4)C3=O)[C@H]2C1.O=C(O)C(F)(F)F	-0.9614%
CC(=O)Nc1cccc2c1ccn2CC(=O)NC(C)C	119.7%
CN(C1CCN(c2ccccn2)CC1)S(=O)(=O)c1cccs1	-12.42%
Cc1oc(-c2ccc(F)cc2)nc1CN1CCOCS1(=O)=O	1.059%
CC(NC(=O)NCCCN1CCCCCC1)c1nncn1C (stereo not given)	-1.343%
CC(C)C(=O)NC1CCN(CCO)CC1	-14.55%
COCCN1CCN(C(=O)C2CC=CC2)Cc2cccnc21	-8.576%
c1ccn2c(C3CCCN(c4ncnc5c4CCNC5)C3)nnc2c1 (stereo not given)	-4.904%
Cc1ccc2c(c1)nc1n2[C@@H](CNC(=O)c2ccccn2)COC1	6.729%

Structure (SMILES)	Percent Effect
O=C(NC1CCCC1)N1CCCCC1c1nc(C2CC2)no1 (stereo not given)	105.7%
COCCc1noc(-c2cn(Cc3ccc(OC)cc3)nn2)n1	3.926%
CN(C)Cc1nn(C)c2c1CN(C(=O)Nc1ccc(F)cc1)C2	-7.35%
CC1c2cc(F)ccc2CCN1CCS(=O)(=O)C(C)C (stereo not given)	14%
CCNC(=O)C1CCCN(C(=O)Nc2ccc3c(c2)CCCN3C)C1 (stereo not given)	-0.07324%
CCN(CC)c1ccc(NC(=O)NCC2CCOC2)cn1 (stereo not given)	10.55%
O[C@H]1CC[C@@H](Cc2cc(-c3ccccc3)on2)O[C@@H]1CNCC1CC1	0.08363%
O=C1OCCN1CCSc1nnnn1CC(F)(F)F	-1.95%
CCS(=O)(=O)NCCN1CCN(C(C#N)c2ccccc2)CC1 (stereo not given)	106.3%
COc1c(CNCc2cccnc2N2CCOCC2)c(C)nn1C	98.1%
CSc1nccc(N2CCCC(c3nccn3C(C)C)C2)n1 (stereo not given)	6.418%
COCCN1CCC(CNC(=O)c2cc(C)cc(C)c2)C1 (stereo not given)	11.6%
Cc1cnn(CC2CCCN2Cc2nnc(C3CC3)n2C)c1 (stereo not given)	103.3%
O=C(C1CCCC1)N1CCC(C2CCN(Cc3ccc(Cl)cc3)C2)CC1 (stereo not given)	14.43%
CCn1cc(CN2CCC(O)(Cn3ccc4ncccc43)CC2)cn1	79.32%
Cc1cc(C(=O)NCc2ccnc(N3CCN(C)CC3)c2)c(C)s1	0.2044%
Cc1cccc(C2(C(=O)NCCCn3cccn3)CC2)c1	-18.04%
Cc1ocnc1C(=O)N1CCN(CCOc2ccccc2)CC1	109.9%
Cc1nc(C)c(C(C)NC(=O)NCCNc2cccc(F)c2C#N)s1 (stereo not given)	-3.673%
CCn1cc(NC(=O)C2CCN(CC(=O)NC(C)(C)CC)CC2)cn1	91.29%
CCC(=O)N1CCc2nc(N3CCOCC3)nc(N(C)C)c2CC1	-3.249%
Cc1nc(CNC2(C(=O)OC(C)(C)C)CCCC2)oc1C	-20.11%
CN1C(=O)C(c2cccnc2)CC12CCN(C(=O)c1ccc[nH]1)CC2 (stereo not given)	-0.8841%
